Compound activity from PubChem BioAssay.
TbPYK inhibitor = qHTS of Trypanosoma Brucei Inhibitors | AID 624173, 2012 | hit rate 0.12% among 410,000 | Potency, µM (series often up to 76.8 µM), without a hit: top-dose activity, negative = inhibition, actives largely listed as inhibitors | TbPYK enzyme, Kinase-Glo Plus ATP luminescence, 45 min | pyruvate kinase (Trypanosoma brucei), Q57TT1; also: potency is read from the fitted curve at half-maximal effect; % is scaled to controls: 0 for no effect and ±100 for the full control effect; nearly all actives have a fitted effect of over 50% in size
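Quantitative HTS: titrated library compounds versus trypanosomal pyruvate kinase in TEA buffer (pH 7.2) containing KCl, MgCl2, BSA and Tween-20. Reactions were initiated with ADP, 130 uM final. Kinase-Glo Plus luminescence was read after 45 min at RT.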
Shiga toxin inh = A qHTS for Small Molecule Inhibitors of Shiga Toxin. Vero cells, Shiga toxin protein synthesis inhibition reporter. inhibition, % at 38.7 µM. hit rate 9.2% among 290,000; in the data active = inhibition mostly above about 28%, no sharp cut-off; inactive = mostly below about 43%; also: 0% is about no effect
Giardia FBPA inh = qHTS Assay for Inhibitors of Fructose-1,6-bisphosphate Aldolase from Giardia Lamblia; A8B2U2; purified Giardia FBPA; Potency, µM (top dose mostly 59.6 µM), for the others: top-dose activity, negative = inhibition, actives largely listed as inhibitors; hit rate 0.71% among 290,000; AID 2451, 2010; also: potency is read from the fitted curve at half-maximal effect; % is scaled to controls: 0 for no effect and ±100 for the full control effect; nearly all actives have a fitted effect of over 55% in size
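Giardia FBPA (40 nM reagent) was preincubated 10 min at RT with compound (up to 57.5 uM final), then substrate plus GAPDH/TPI/NAD/arsenate coupling system with diaphorase/resazurin was added; resorufin fluorescence (525/598 nm) was read after 20 min.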
Sm TGR inh = qHTS Assay for the Inhibitors of Schistosoma Mansoni Peroxiredoxins; hit rate 3% among 360,000; Potency, µM (series often up to 114 µM), for the others: at the top dose activity change, negative = inhibition, most hits filed as inhibitors; purified TGR, DTNB reduction, TNB absorbance 405 nm; also: potency is read from the fitted curve at half-maximal effect; % is scaled to controls: 0 for no effect and ±100 for the full control effect; nearly all actives have a fitted effect of over 60% in size
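TGR 20 nM + NADPH 100 uM (dispensed conc.), cpd preinc 15 min RT; start with NADPH (500 uM addition) then DTNB (15 mM addition). Kinetic TNB absorbance, 405 nm filter. Four-parameter Hill fit across titration.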
LmPK inhibitor = qHTS Assay for Inhibitors of Leishmania Mexicana Pyruvate Kinase (LmPK); Q27686; purified LmPK, Kinase-Glo ATP luminescence, 1 h; Potency, µM (titrated, usually from 57.5 µM), for the others: top-dose activity change, negative = inhibition, hits mostly inhibitors; hit rate 0.37% among 290,000; also: potency is read from the fitted curve at half-maximal effect; % is scaled to controls: 0 for no effect and ±100 for the full control effect
Target sequence (Q27686 whole entry, looked up): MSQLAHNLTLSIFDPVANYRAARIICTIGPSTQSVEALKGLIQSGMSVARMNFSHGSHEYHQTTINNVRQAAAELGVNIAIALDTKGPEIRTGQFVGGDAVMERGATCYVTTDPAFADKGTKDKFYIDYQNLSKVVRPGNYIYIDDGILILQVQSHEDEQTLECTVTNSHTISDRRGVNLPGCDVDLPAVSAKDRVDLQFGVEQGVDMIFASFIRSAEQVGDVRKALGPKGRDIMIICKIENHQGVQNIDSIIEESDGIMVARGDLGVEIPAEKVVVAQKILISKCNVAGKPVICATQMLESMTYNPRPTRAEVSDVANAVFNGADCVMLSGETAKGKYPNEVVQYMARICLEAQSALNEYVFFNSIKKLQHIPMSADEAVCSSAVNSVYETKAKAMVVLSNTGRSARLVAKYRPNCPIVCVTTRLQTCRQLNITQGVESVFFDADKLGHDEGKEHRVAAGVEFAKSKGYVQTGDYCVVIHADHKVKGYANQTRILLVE
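Pyruvate kinase activity monitored as ATP production (luciferase luminescence). Conditions: 0.1 nM enzyme, 0.5 mM PEP, 0.1 mM ADP, 1 h, RT; normalized against uninhibited and no-enzyme wells.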
CHX counter = Cycloheximide Counterscreen for Small Molecule Inhibitors of Shiga Toxin; AID 2314, 2010; max response, %; cell reporter, cycloheximide protein synthesis inhibition counterscreen; hit rate 12% among 300,000; in the data active = max response mostly above about 13%, no sharp cut-off; inactive = mostly below about 14%; also: read at 38.3 µM for the half of the compounds with a filed dose; 0% is about no effect
* hit, by the source's call; ? = inconclusive; . = no result given; [ ] = remark or other dose. The entries come from a sample that favours hits as a whole. Unless noted, calls follow the shape of the dose curve; as a rule, active = well fitted curve in the direction sought with a large enough effect; inconclusive = small, poorly fitted or top-dose-only effect, or another doubt; inactive = no such curve, though single readings can be large; an effect the other way counts as inactive or inconclusive.

SMILES	TbPYK inhibitor	Shiga toxin inh	Giardia FBPA inh	Sm TGR inh	LmPK inhibitor	CHX counter
Cc1cc(-c2ccccc2)nc(N/N=C/c2ccc(N(C)C)cc2)n1	-3%	.	.	.	.	.
Cc1c(Cl)c(-c2n[nH]c(=S)n2-c2ccc(F)cc2)nn1C	4µM*	33	0%	-21%	?	13
CCOC(=O)c1c(C)[nH]c(C(=O)COC(=O)[C@H](C)NC(=O)c2ccccc2Cl)c1C	-1%	49*	2%	-11%	3%	28*
COc1ccc(-c2cc(C(=O)Nc3cccc(S(=O)(=O)NCc4ccco4)c3)c3ccccc3n2)cc1OC	-3%	41	-7%	?	-2%	21*
Cc1ccsc1-c1n[nH]c(=S)n1CC(C)C	?	-9	-11%	5%	14µM*	-2
O=C1NCCCC2c3c(cc(Br)c(O)c3Br)OC12N1CCOCC1 (centres undefined)	-5%	3	-5%	40µM*	-3%	5
Nc1ccc2nc(-c3cc(Cl)c(N)c(Cl)c3)[nH]c2c1	-4%	64*	-12%	-1%	16µM*	36*
CN(CC(=O)Nc1cccc(S(=O)(=O)N(C)C)c1)Cc1ccccc1	2%	28	2%	-1%	0%	23*
Cc1cc(C)cc(NC(=O)N2CCC(CN3CCCCCC3)CC2)c1	2%	.	.	-34%	.	.
COc1ccc(CCCNC(=O)C2CCC(=O)N(Cc3ccccc3F)C2)cc1 (centres undefined)	7%	27	.	5%	1%	31*
C[C@@H]1CN([C@H](C)CO)C(=O)CCCn2cc(nn2)CO[C@H]1CN(C)S(=O)(=O)c1ccc(-c2ccccc2)cc1	0%	.	.	.	.	.
O=C(NCC1CCCO1)c1ccc(COc2ccc(Cl)cc2)cc1 (centres undefined)	-9%	20	4%	8%	5%	3
CCC(CC)C(=O)Nc1nnc(CCc2ccccc2)s1	-8%	-1	3%	4%	-5%	9
CCOc1ccc(C(=O)NCC(=O)NCC(c2ccco2)N2CCCCC2)cc1 (centres undefined)	1%	.	.	89µM*	.	.
CCCCN(C)CC(O)Cn1cc(/C=C/C(=O)c2ccc(OC)c(OC)c2)c2ccccc21 (centres undefined)	-1%	.	.	-3%	.	.
Cc1c(Cl)c(-c2n[nH]c(=S)n2CC(C)C)nn1C	?	-10	0%	0%	-22%	-3
O=C(Nc1ccc([N+](=O)[O-])cn1)C1CC2CCC1C2 (centres undefined)	-3%	17*	-1%	1%	-3%	13
CCc1ccc(-c2nc(CS(=O)CC(=O)NCCc3ccc(C)cc3)c(C)o2)cc1 (centres undefined)	4%	.	.	22µM*	.	.
COc1ccc(CNC(=S)NCc2ccc(OC)cc2)cc1	-5%	-3	-7%	.	1%	1
COc1ccc(NC(=O)c2cc(F)c(F)cc2Cl)cc1Cl	9%	50*	4%	-1%	3%	46*
Cc1oc2c(c1C(=O)N1CCC(C)CC1)C(=O)c1ccccc1C2=O	0%	16	?	-19%	-2%	1
O=C(Nc1ccc2nc3n(c(=O)c2c1)CCCCC3)c1ccccc1[N+](=O)[O-]	-8%	16	.	-9%	-4%	16
S=C(Nc1ccccc1)Nc1nc2ccccc2n1CCOc1ccc(Br)cc1	-5%	44*	-15%	1%	-1%	34*
CCCC[C@@H]1CCCO[C@@](C(=O)NCCN2CCOCC2)(C(F)(F)F)C1	.	-3	0%	.	.	-4
O=C(/C=C/NCc1cccnc1)c1ccc(-c2ccccc2)cc1	-5%	91*	8%	77%	-5%	33*
SMILES	TbPYK inhibitor	Shiga toxin inh	Giardia FBPA inh	Sm TGR inh	LmPK inhibitor	CHX counter
Clc1ccccc1OCCCOc1cccc2cccnc12	-2%	.	-2%	2%	4%	37*
COc1ccccc1N1CCN(S(=O)(=O)c2ccc(Cl)s2)CC1	0%	27	8%	0%	-13%	16*
COc1cc(SC)ccc1C(=O)N1CCN(S(=O)(=O)/C=C/c2ccccc2)CC1	5%	.	.	40µM*	.	.
O=C(CCS(=O)(=O)c1ccccc1)Nc1ccc2c(c1)OCO2	2%	112*	0%	20µM*	-3%	55*
CCc1nnc(NC(=O)c2sc3nc4c(cc3c2N)CCCCCC4)s1	-4%	59	10%	0%	5%	13*
CCOC(=O)CSc1ncnc2c1cnn2-c1ccccc1	4%	31	0%	2%	-3%	-3
ClCc1nnc(-c2ccccc2)o1	4%	17	-7%	50µM*	-1%	11
CSc1nsc(SCc2cnc(C)nc2N)n1	-12%	7	-16%	40µM*	6%	16
O=C(CSc1ccc(F)cc1)N1CCOCC1	1%	-3	7%	4%	0%	-3
COc1ccc(-c2cc3nc4n(c(=O)c3s2)CCC4)cc1	-3%	91*	1%	2%	7.1µM*	33*
COc1ccc(CN(Cc2ccco2)C(=O)COc2ccccc2OC)cc1	7%	.	.	4%	.	.
O=C(C=Cc1ccccc1Cl)c1ccccc1	-5%	.	.	.	.	.
CCOC(=O)c1c(-c2ccc(C)o2)csc1NC(=O)CSc1nnnn1-c1ccccc1	?	14	-10%	5.6µM*	-8%	6
O=C(NC(=S)NNS(=O)(=O)c1ccccc1)c1ccc([N+](=O)[O-])cc1	-19%	-17	?	20µM*	0%	-2
CCc1ccc2oc(-c3cccc(NC(=O)c4cccnc4)c3)nc2c1	3%	66*	10%	-2%	-2%	34*
Oc1ccc(Cl)cc1-c1cc(-c2cccc(Br)c2)n[nH]1	-5%	79*	5%	-2%	2%	42*
CCOC(=O)C1(Cc2ccccc2)CCCN(C(=O)c2ccc(-n3ccnc3)cc2)C1 (centres undefined)	1%	42*	.	5%	0%	26*
CC(C)OC(=O)c1cc(C(=O)OC(C)C)cc([N+](=O)[O-])c1	0%[157 µM]	.	.	.	.	.
O=C(Nc1ccccc1N1CCCCC1)c1ccc(-c2cccc(Cl)c2)o1	-2%	11	-3%	-8%	3%	2
COc1cccc(NC(=O)Cn2c(=O)n(Cc3ccco3)c(=O)c3cc(OC)c(OC)cc32)c1	-1%	.	.	-10%	.	.
Cc1cccc(CNc2ncnc3ccc(-c4ccc(C(=O)N(C)C)cc4)cc23)c1	.	.	-8%	.	.	.
COc1ccc(CCNC(=O)CSc2nc3[nH]ncc3c(=O)n2-c2ccc(Cl)cc2Cl)cc1OC	-5%	-13	-6%	6%	9%[11.5 µM]	-3
CNC(=O)c1cc2cccc(OC)c2oc1=O	1%	-5	0%	-13%	1%	0
COc1cc(SC)ccc1C(=O)N1CCN(c2ccccc2F)CC1	-8%	-5	0%	.	7%	-3
